Hits are enriched below; roughly 2.4% of the tested compounds scored in any of these assays.
ANO1 block – blocks the mouse calcium-activated chloride channel TMEM16A | Q8BHY3 | AID 588511 | 1.2% of 310,000 active | HEK293 TMEM16A/YFP iodide influx fluorescence, ionomycin | normalized B-score (activity score, 25-100; higher = stronger inhibition) at 10 µM;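 active means ratio plate-corrected score three or more library SD toward inhibition, starting fluorescence score within five deviations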;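 further: score derived from kinetic fluorescence span divided by baseline fluorescence per well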
CRFBP-R2 agonist – agonists of human CRF-binding protein/CRF-R2 receptor complex; activation, % at 13.2 µM; 0.46% of 350,000 active; HEK293 CRF-R2/CRF-BP, calcium dye fluorescence (FLIPR); percent of saturating CRF peptide response;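 active means activation of at least 50%, plus an integration ratio under a set limit after plate pattern correction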
Cardiac RTF inh – cardiac RTF calcium desensitization; P19429+P45379; inhibition, % at 7.15 µM; AID 493244; 0.12% of 340,000 active; IANBD-labeled cardiac RTF, Ca2+ fluorescence;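 active means inhibition above the mean inhibition of all tested compounds plus 3 SD, cut at about 17% in these data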;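 further: assay run at fixed EC70 calcium of 1.6 mM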
CRFBP-R2 block – antagonists of CRF-binding protein/CRF-R2 receptor complex. AID 588475. 0.59% of 350,000 active. HEK293 CRF-R2/CRF-BP, CRF-induced calcium fluorescence. inhibition, % at 11.8 µM;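 active means inhibition of the ligand-induced calcium signal above about 50% at the single tested concentration, limit read from the data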
TMEM16A act – activators or potentiators of mouse TMEM16A chloride channel | B-score at 10 µM | 0.3% of 340,000 active | HEK293 TMEM16A/YFP-H148Q/I152L, iodide quench fluorescence; hits give low values | Q8BHY3;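 active means fluorescence-ratio B-score plate-corrected deviation score at least 3 library SD below zero, with starting fluorescence score within 5 deviations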;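 further: channel opened by trigger with iodide after compound preincubation; score built on the fluorescence ratio of max minus min over baseline; more negative score means more quench and so TMEM16A activation or potentiation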
cardiac RTF act – increases calcium sensitivity of human cardiac regulated thin filaments; IANBD-labeled TnC RTF fluorescence at EC20 calcium; 0% EC20 calcium, 100% full calcium; 0.24% of 340,000 active; AID 493008; activation, % at 7.2 µM; P19429+P45379;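 active means activation above the mean over all tested compounds plus 3 SD, cut at about 30% in these data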;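 further: rise in fluorescence read as greater calcium sensitivity of cardiac thin filaments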
TMEM16A reconf – reconfirmed blocker of mouse TMEM16A calcium-activated chloride channel. shares compounds with ANO1 block. HEK293 TMEM16A/YFP-H148Q, iodide quench fluorescence; ionomycin added to raise cell calcium. inhibition, % at 10 µM. 39% of 2,300 active;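 active means mean duplicate percent inhibition, scaled so buffer wells are 0 and the reference blocker 100, over three buffer SD above buffer mean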
TMEM16A Ca cntr – alters calcium mobilization in TMEM16A HEK293 cells, counter-screen. shares compounds with ANO1 block. TMEM16A/YFP HEK293, Fluo4 calcium mobilization. calcium response (% of ionomycin), % at 10 µM. 2% of 2,300 active. AID 652231;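 active means duplicate-averaged calcium signal over 20% of the ionomycin maximum, relative to buffer baseline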;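 further: each well's signal is peak minus trough fluorescence divided by its pre-addition baseline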
Parental YFP cnt – acts in parental YFP-HEK293 cells lacking TMEM16A, counter-screen; shares compounds with ANO1 block; 2,300 tested, under 10 active; iodide YFP quench, ionomycin; YFP ratio F(max-min)/F0 at 10 µM; AID 652233;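 active means yellow fluorescent protein signal ratio exceeding the buffer control mean by over 5 SD of those controls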;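 further: ratio is mean of duplicate wells from kinetic YFP trace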
ClC-1 inh – rat ClC-1 inhibition, TMEM16A specificity screen; 2,300 tested, under 10 active; AID 652236; ratio percent, % at 10 µM; CHO ClC-1-YFP, iodide influx fluorescence quench; iodide control reads 0, buffer control 100; shares compounds with ANO1 block;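 active means duplicate-mean ratio percent above the mean of iodide-only control wells, which defines zero, plus 5 of their SD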;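 further: higher percent means stronger block of ClC-1 iodide influx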
Target sequence (P35524 whole entry, looked up): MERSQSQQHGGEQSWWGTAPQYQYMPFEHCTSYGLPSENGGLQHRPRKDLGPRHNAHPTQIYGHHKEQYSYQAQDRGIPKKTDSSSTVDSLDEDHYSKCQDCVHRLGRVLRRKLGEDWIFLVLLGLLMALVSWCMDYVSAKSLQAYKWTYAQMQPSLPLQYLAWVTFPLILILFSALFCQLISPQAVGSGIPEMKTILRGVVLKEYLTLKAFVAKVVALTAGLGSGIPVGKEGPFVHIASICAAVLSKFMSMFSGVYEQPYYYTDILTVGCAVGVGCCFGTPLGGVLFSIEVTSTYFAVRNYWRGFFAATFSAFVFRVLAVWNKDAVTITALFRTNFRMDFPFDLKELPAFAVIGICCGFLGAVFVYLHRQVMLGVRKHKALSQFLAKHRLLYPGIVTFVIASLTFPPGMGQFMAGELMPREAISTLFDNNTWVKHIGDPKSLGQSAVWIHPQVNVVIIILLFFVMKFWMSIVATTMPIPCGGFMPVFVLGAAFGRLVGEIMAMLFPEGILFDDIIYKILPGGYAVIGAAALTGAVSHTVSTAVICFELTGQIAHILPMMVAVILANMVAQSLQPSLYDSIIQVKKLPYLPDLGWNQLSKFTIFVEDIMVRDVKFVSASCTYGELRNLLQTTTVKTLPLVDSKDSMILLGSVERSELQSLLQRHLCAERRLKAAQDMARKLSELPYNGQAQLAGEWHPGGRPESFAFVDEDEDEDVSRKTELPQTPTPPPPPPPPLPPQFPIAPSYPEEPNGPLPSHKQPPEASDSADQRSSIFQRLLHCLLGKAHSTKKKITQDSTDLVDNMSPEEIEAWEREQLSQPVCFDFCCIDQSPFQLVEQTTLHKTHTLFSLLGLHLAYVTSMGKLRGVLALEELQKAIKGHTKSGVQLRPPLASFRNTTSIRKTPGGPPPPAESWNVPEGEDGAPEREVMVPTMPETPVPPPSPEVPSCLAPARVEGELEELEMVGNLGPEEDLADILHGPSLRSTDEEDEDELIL
Hits are given with their value; i = inactive; nt = no result given.

SMILES	ANO1 block	CRFBP-R2 agonist	Cardiac RTF inh	CRFBP-R2 block	TMEM16A act	cardiac RTF act	TMEM16A reconf	TMEM16A Ca cntr	Parental YFP cnt	ClC-1 inh
O=S(=O)(NCC(c1ccco1)N1CCc2ccccc2C1)c1ccc(F)cc1 (configuration not stated)	25	i	i	i	i	i	36%	i	i	i
CC(=O)Nc1ccc(OC(F)(F)C(F)C(F)(F)F)c(NC(C)=O)c1 (configuration not stated)	100	i	i	i	i	i	i	i	i	i
CCc1ccccc1N(C(=O)c1cccs1)C1C=CS(=O)(=O)C1 (configuration not stated)	i	i	i	i	i	i	nt	nt	nt	nt
C[C@@H]1CN([C@H](C)CO)C(=O)CCCn2nncc2CO[C@@H]1CN(C)C(=O)c1ccc(N2CCN(C)CC2)cc1	nt	i	nt	i	nt	nt	nt	nt	nt	nt
CC(C)n1nnnc1-c1cccc(Cl)c1	i	i	i	i	i	i	i	i	i	i
CCN(c1cccc(C(F)(F)F)c1)S(=O)(=O)c1ccc2c(c1)CCN2C(=O)C1CC1	100	i	i	i	i	i	i	i	i	i
CC1CCCN(C(=O)Cc2cn(Cc3cccc(Cl)c3)c3ccccc23)C1 (configuration not stated)	100	i	i	i	i	i	24.0%	i	i	i
O=C1CCCc2cc3c(ccc4ccccc43)cc21	nt	i	i	i	i	i	nt	nt	nt	nt
O=C1CCC(=O)c2ccc3c4c(ccc1c24)CC3	nt	i	i	i	i	i	nt	nt	nt	nt
Cc1ccc(SCC2(O)CCN(C(=O)c3ccc(Cl)cc3)CC2)cc1	25	i	i	i	i	i	i	i	i	i
O=c1c(Cc2ccc(Cl)cc2)c(O)ccn1Cc1cccc(Cl)c1	i	i	i	i	i	i	nt	nt	nt	nt
COc1ccccc1C(=O)N(Cc1nc(-c2ccc(Cl)cc2)no1)C(C)C	100	i	i	i	i	i	i	i	i	i
Cc1ccccc1-c1cc(-c2ccccc2O)n[nH]1	25	i	i	i	i	i	i	i	i	i
O=C(CN1CCN(C(C(=O)Nc2ccc(F)cc2)c2ccccc2)CC1)NC1CC1 (configuration not stated)	nt	i	i	i	i	i	nt	nt	nt	nt
O=C(NC1CCCC1)C(c1cccnc1)N(Cc1ccccc1)C(=O)c1csnn1 (configuration not stated)	i	i	i	i	i	i	nt	nt	nt	nt
CCOc1cc(/C=N/NC(=O)c2ccccc2-n2cccc2)ccc1O	nt	i	i	i	i	i	nt	nt	nt	nt
Cc1cccc(N2CCN(C(=O)CCC(=O)N3CC(C)Oc4ccccc43)CC2)c1C (configuration not stated)	25	i	i	i	i	i	i	i	i	i
Cc1cc(C)n(-c2ccc(S(=O)(=O)N3CCOCC3)cc2[N+](=O)[O-])n1	i	i	i	i	i	i	nt	nt	nt	nt
CC(=O)c1ccc(OCC(O)COc2ccc(C(C)=O)cc2)cc1	i	i	i	i	i	i	nt	nt	nt	nt
O=C(Cn1c(=O)n(Cc2ccc(F)cc2)c(=O)c2ccccc21)NCC1CCCO1 (configuration not stated)	i	i	i	i	i	i	nt	nt	nt	nt
COc1cccc(C(=O)NC2CCN(C(=O)N3CCCCC3)CC2)c1	25	i	i	i	i	i	i	i	i	i
NC(=O)c1nsc(C(=O)N(CC(=O)NC2CCCCC2)Cc2ccc(F)cc2)c1N	i	i	i	i	i	i	nt	nt	nt	nt
Cc1ccc(Nc2nc3nonc3[nH]c2=O)cc1Cl	100	i	i	i	i	i	40.5%	i	i	i
CCOc1ccc(S(=O)(=O)N2c3ccccc3CC2C)cc1 (configuration not stated)	100	i	i	i	i	i	i	i	i	i
Fc1ccccc1N1CCN(c2nc3ccccc3n3nnnc23)CC1	i	i	i	i	i	i	i	i	i	i
SMILES	ANO1 block	CRFBP-R2 agonist	Cardiac RTF inh	CRFBP-R2 block	TMEM16A act	cardiac RTF act	TMEM16A reconf	TMEM16A Ca cntr	Parental YFP cnt	ClC-1 inh
CCCC1(C(=O)O)NC(c2ccccc2O)C2C(=O)N(Cc3ccccc3)C(=O)C21 (configuration not stated)	100	i	i	i	i	i	i	i	i	i
Cc1ccc(C(=O)CSc2nnc(COc3cccc(C)c3)o2)cc1	100	i	i	i	i	i	i	i	i	i
N#C/C(=C\c1ccc(N2CCOCC2)o1)C(=O)NC1CCCCC1	i	96	i	i	i	45	i	i	i	i
COc1ccc(OC)c(S(=O)(=O)Nc2ccc(Oc3ccccc3)cc2)c1	25	i	i	i	i	i	i	i	i	i
COc1ccc(CCNC(=O)CSc2nc3c(sc(=S)n3-c3ccccc3)c(=O)[nH]2)cc1OC	nt	i	nt	i	nt	nt	nt	nt	nt	nt
C[C@H](NC(=O)c1ccccc1Cl)C(=O)OC(C(=O)Nc1cc(C(F)(F)F)ccc1Cl)c1ccccc1 (some centres not stated)	25	i	i	i	i	i	i	i	i	i
CN(CCOc1ccccc1)CC(=O)Nc1ccc([N+](=O)[O-])cc1Cl	25	i	i	i	i	i	19%	i	i	i
O=C(Nc1ccc(C(=O)NCCCN2CCCCC2)cc1)C1=CSCCO1	i	i	i	i	i	i	nt	nt	nt	nt
Cc1ccc(C(=O)NC(=S)NNC(=O)c2ccccc2[N+](=O)[O-])cc1	i	i	i	i	i	i	nt	nt	nt	nt
COc1ccc2c(c1)cc(C(=O)N/N=C/c1c(O)c(C(=O)O)cc3ccccc13)n2C	i	i	i	i	i	i	i	i	i	i
Cc1cccc(C(=O)Nc2sc(C)c(-c3ccccc3)c2C#N)c1	i	i	i	i	i	i	nt	nt	nt	nt
CSC1=NSC2=NC(=O)/C(=C\c3ccc(OC(=O)c4ccco4)cc3)C(=N)N12	i	i	i	i	i	i	nt	nt	nt	nt
Cc1cc(C)n2c(Nc3ccc4c(c3)OCCO4)c(-c3ccc(C)o3)nc2n1	i	i	i	i	i	i	i	i	i	i
COC(=O)CCCC(=O)N1CCC(CCC(=O)NC2CC2)CC1	i	i	i	i	i	i	nt	nt	nt	nt
COc1cccc(NS(=O)(=O)c2ccc3c(c2)CCN3C(C)=O)c1	i	i	i	i	i	i	nt	nt	nt	nt
Cc1cccc(N2CCN(C(=O)CN3CCOc4ccccc43)CC2C)c1 (configuration not stated)	25	i	i	i	i	i	i	i	i	i

Screening results (PubChem BioAssay)
